Source: PubChem BioAssay
A selection: hits, their analogues and other compounds. The true share with any hit is near 1.8%.
NOD2-RIPK2 inh: NOD2-RIPK2 protein interaction inhibition. 360,000 tested, 0.38% active. CHO BLA complementation NOD2-RIPK2, CCF4 ratio. AID 624267. inhibition, % at 4.98 µM; in the data active = inhibition above about 21%;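 also: 0% = vehicle only and 100% = reference blocker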
TLR9-MyD88 inh: blocks human TLR9 binding to MyD88; CHO BLA complementation TLR9-MyD88, CCF4 FRET ratio; AID 504734; 340,000 tested, 0.21% active; inhibition, % at 4.98 µM; Q9NR96+Q99836;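 active = inhibition above the mean over all tested compounds plus 3 SD, cut at about 21% in these data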;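 also: 0% = DMSO only wells and 100% = clavulanate BLA inhibitor control wells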
Target sequence (Q99836 whole entry, looked up): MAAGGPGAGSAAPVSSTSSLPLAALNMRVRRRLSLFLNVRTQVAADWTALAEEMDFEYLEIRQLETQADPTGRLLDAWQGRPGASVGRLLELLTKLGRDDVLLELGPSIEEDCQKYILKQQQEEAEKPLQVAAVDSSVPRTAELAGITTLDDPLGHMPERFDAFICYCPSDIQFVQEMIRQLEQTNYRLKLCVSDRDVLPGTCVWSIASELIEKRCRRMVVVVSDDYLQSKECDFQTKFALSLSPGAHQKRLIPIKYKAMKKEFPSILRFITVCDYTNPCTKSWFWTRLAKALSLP
Target sequence (Q9NR96 whole entry, looked up): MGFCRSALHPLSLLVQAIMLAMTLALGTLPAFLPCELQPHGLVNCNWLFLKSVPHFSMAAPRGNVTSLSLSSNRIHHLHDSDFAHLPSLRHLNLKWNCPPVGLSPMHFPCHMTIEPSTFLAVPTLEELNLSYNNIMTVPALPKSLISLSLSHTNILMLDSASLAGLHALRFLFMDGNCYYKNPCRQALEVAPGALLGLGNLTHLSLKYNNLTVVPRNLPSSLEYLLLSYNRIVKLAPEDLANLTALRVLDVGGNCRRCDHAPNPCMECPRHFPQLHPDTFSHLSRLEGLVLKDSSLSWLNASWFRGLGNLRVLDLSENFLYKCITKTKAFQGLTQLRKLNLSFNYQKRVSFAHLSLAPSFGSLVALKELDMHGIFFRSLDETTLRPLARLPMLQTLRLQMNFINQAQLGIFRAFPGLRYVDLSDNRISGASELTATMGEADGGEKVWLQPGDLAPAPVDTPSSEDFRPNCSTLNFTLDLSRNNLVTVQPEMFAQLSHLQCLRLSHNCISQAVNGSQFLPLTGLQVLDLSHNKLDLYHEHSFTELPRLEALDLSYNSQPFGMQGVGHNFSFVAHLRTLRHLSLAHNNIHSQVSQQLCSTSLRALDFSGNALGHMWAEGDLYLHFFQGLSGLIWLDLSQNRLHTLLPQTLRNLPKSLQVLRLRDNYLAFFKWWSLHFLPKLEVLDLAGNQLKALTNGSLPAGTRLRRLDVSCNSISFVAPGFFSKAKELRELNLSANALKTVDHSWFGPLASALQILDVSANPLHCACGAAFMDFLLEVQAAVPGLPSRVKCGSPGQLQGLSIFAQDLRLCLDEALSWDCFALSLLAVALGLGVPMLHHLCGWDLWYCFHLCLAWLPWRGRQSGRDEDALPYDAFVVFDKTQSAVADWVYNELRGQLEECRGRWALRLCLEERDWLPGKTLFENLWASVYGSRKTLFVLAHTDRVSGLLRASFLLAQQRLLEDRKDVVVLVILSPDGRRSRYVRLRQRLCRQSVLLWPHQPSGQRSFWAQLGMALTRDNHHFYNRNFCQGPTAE
TLR4 MyD88 comp: TLR4-MyD88 interaction inhibition in cells | O00206+Q99836 | HeLa CL3-4 TLR4/MyD88 BLA complementation, FRET ratio | inhibition, % at 8.4 µM | 200,000 tested, 0.18% active | AID 861; in the data active = inhibition above about 25%;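 also: 0% = vehicle and 100% = reference inhibitor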
Mcl1 Noxa PPI: Mcl-1/Noxa interaction inhibition; Q07820; TR-FRET Mcl-1/Noxa peptide binding, 2 h; inhibition, % at 21.7 µM; 220,000 tested, 1.5% active; AID 1022;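 active = compounds that cut the protein-peptide binding signal by more than 50% relative to plate controls in a single-dose test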;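 also: His-tagged Mcl-1 with rhodamine Noxa BH3 peptide and terbium anti-His antibody; 0% = Mcl-1 plus Noxa peptide wells and 100% = peptide-only wells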
Mcl1-Bid inh: disrupts binding of human Mcl-1 to Bid peptide; 220,000 tested, 0.97% active; TR-FRET Mcl-1/Bid-Dy647 peptide binding, 1536-well; inhibition, % at 21.7 µM;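 active = compounds that cut the binding signal by more than half at the single screening dose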;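 also: His-tagged Mcl-1 with europium anti-His antibody binding Bid BH3 peptide; 0% = Mcl-1 plus peptide wells and 100% = peptide-only wells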
Bim-Mcl-1: human Bim-Mcl-1 interaction inhibition; Q07820; Bead-based flow cytometry, Bim peptide-Mcl-1 binding; inhibition, % at 10 µM; 190,000 tested, 0.1% active; in the data active = inhibition above about 40%;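 also: 0% = no compound tracer wells and 100% = peptide blocker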
TLR9-MyD88 conf: confirmation of human TLR9-MyD88 binding inhibitors. CHO TLR9/MyD88 BLA complementation, CCF4 FRET ratio. shares compounds with TLR9-MyD88 inh. 680 tested, 51% active. AID 540250. inhibition, % at 4.98 µM;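 active = mean inhibition across three repeats above about 21% taken from the earlier screen, limit read from the data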;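 also: blue over green emission ratio reports constitutive TLR9 MyD88 association via BLA complementation; 0% = DMSO vehicle wells and 100% = clavulanate BLA inhibitor wells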
BLA counter-1: non-selective beta-lactamase inhibitors in TLR9-MyD88 counter-screen; CHO-BLA cells, CCF4 FRET ratio, BLA reporter; 680 tested, 7% active; AID 540251; inhibition, % at 4.98 µM; shares compounds with TLR9-MyD88 inh;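 active = mean inhibition above a 50% cutoff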;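 also: counterscreen of TLR9-MyD88 hits on CMV-driven BLA in CHO-K1 cells; 0% = DMSO alone and 100% = clavulanate blocking BLA; higher means less blue over green ratio so more BLA blockade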
TLR9 CHO cytotox: counter-screen for TLR9-MyD88 inhibitors: cytotoxicity in CHO cells | shares compounds with TLR9-MyD88 inh | luminescence | inhibition, % at 4.98 µM | 680 tested, 39% active | AID 588336; in the data active = inhibition above about 11%
NOD2-RIPK2 conf: NOD2-RIPK2 interaction inhibition confirmed; shares compounds with NOD2-RIPK2 inh; CHO cells, NOD2-RIPK2 BLA complementation, CCF4 FRET; inhibition, % at 4.98 µM; 1,200 tested, 70% active;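 active = mean inhibition across replicates above a set limit taken from the earlier primary screen, cut at about 21% in these data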;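 also: 0% = DMSO-only wells and the high end = clavulanate BLA-blocked wells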
BLA counter-2: hits BLA reporter in NOD2-RIPK2 inhibitor counterscreen | shares compounds with NOD2-RIPK2 inh | inhibition, % at 4.98 µM | 1,200 tested, 57% active | CHO BLA reporter, CCF4 FRET ratio;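 active = mean inhibition above the low-control mean inhibition plus three low-control SD, cut at about 11% in these data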;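 also: 0% = DMSO only wells and 100% = clavulanate high control wells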
* = called active by the depositor; . = not tested or not shown.

SMILES | NOD2-RIPK2 inh | TLR9-MyD88 inh | TLR4 MyD88 comp | Mcl1 Noxa PPI | Mcl1-Bid inh | Bim-Mcl-1 | TLR9-MyD88 conf | BLA counter-1 | TLR9 CHO cytotox | NOD2-RIPK2 conf | BLA counter-2
O=C(/C=C/c1cn(CC(O)CN2CCCCC2)c2ccccc12)c1cccs1 (stereo not drawn) | 28* | 25* | 22 | -53 | -54 | -24 | 22* | 20 | 5 | 51* | 50*
Cc1ccc(CC(=O)NNC(=O)c2cccs2)cc1C | 13 | -13 | . | . | . | . | . | . | . | . | .
Cc1ccccc1NC(=O)c1nc(S(C)(=O)=O)ncc1Cl | 30* | 38* | . | . | . | . | 37* | 13 | 87* | 60* | 29*
c1cc(SC2CCCCC2)cc(-c2nc3cnccn3c2NC2CCCCC2)c1 | 33* | 33* | . | . | . | . | 33* | 35 | -2 | 52* | 66*
Cc1ccccc1NC(=O)/C=C/c1ccc([N+](=O)[O-])s1 | 39* | 27* | 19 | 14 | 52* | -6 | 28* | 22 | 96* | 37* | 41*
Cc1n[nH]c(C)c1N1C(=O)c2cccc3c(N4CCCCCC4)ccc(c23)C1=O | 38* | 27* | 17 | -76 | -81 | 2 | 16 | 18 | 6 | 32* | 42*
CN(c1ccccc1)c1ccc(/C=C/[N+](=O)[O-])cc1 | 75* | 26* | 10 | 10 | 16 | -3 | 28* | 11 | 81* | 89* | 29*
COc1ccc2noc3c2c1C(=O)c1ccccc1-3 | 1 | 2 | . | . | . | . | . | . | . | . | .
CCN1CCN(Cc2c(O)ccc3c2O/C(=C\c2ccccc2)C3=O)CC1 | 27* | 21* | 8 | 7 | -31 | 1 | 15 | 12 | 0 | 25* | 28*
C[C@@H]1CN([C@@H](C)CO)C(=O)CCCn2nncc2CO[C@H]1CN(C)S(=O)(=O)c1ccc(-n2cccn2)cc1 | 0 | -8 | . | . | . | . | . | . | . | . | .
CC(OC(=O)CNC(=O)COc1ccccc1)C(=O)N(C)Cc1ccccc1 (stereo not drawn) | -1 | -9 | . | . | . | . | . | . | . | . | .
Cc1ccc(C(=O)Sc2cccccc2=O)cc1 | 35* | 30* | . | . | . | . | 21* | 11 | 99* | 48* | 16*
CCOc1ccc(C(=O)OCn2nnc3ccccc3c2=O)cc1OC | 0 | 4 | -3 | -11 | -35 | -10 | . | . | . | . | .
O=C(COC(=O)CCC(=O)c1cccs1)NC1CCCCC1 | -6 | -9 | . | . | . | . | . | . | . | . | .
N=C1C(c2nc3ccccc3c(=O)[nH]2)=C(O)CN1c1ccccc1 | . | . | 3 | 34 | 15 | 0 | . | . | . | . | .
N[C@@H](Cc1ccc(O)c(O)c1)C(=O)O | -6 | 6 | . | . | . | . | . | . | . | . | .
COc1cc2c3nnc(-c4ccc(F)cc4)c-3cn(Cc3ccc(F)cc3)c2cc1OC | 56* | 24* | 2 | -43 | -36 | 0 | 11 | 15 | 3 | 61* | 64*
CCSc1nnc2ccc(-c3cccs3)nn12 | -4 | -8 | -10 | 14 | -3 | -1 | . | . | . | . | .
O=C(Cc1cccs1)N=Nc1c(O)[nH]c2ccc(Br)cc12 | -2 | -5 | . | 44 | -4 | . | . | . | . | . | .
Cc1cc(C)c(S(=O)(=O)NCc2cn3c(C)csc3n2)c(C)c1 | -6 | -3 | -7 | -54 | -143 | -4 | . | . | . | . | .
Cc1nn(-c2ccccc2)nc1CNC(=O)C1CCC1 | 0 | -19 | . | -10 | 1 | . | . | . | . | . | .
O=C(c1nnsc1S(=O)c1ccc(Cl)cc1)N1CCOCC1 (stereo not drawn) | 52* | 28* | 6 | -1 | 4 | -2 | 31* | 1 | 101* | 68* | 21*
O=C(Nc1ccc(F)c(Cl)c1)c1cncs1 | 9 | -13 | . | . | . | . | . | . | . | . | .
CC(C)(C)c1cc(C2=CSC3=NCCN23)cc(C(C)(C)C)c1O | 24* | 21* | . | . | . | . | 14 | 16 | 2 | 33* | 17*
Oc1ccc(C[C@H]2CNC(=S)N2CC2CCCN2C[C@H](Cc2ccc(O)cc2)N2C[C@H](Cc3ccccc3)N(CC3CCCCC3)C2=S)cc1 (stereo partly drawn) | -15 | 0 | . | . | . | . | . | . | . | . | .
SMILES | NOD2-RIPK2 inh | TLR9-MyD88 inh | TLR4 MyD88 comp | Mcl1 Noxa PPI | Mcl1-Bid inh | Bim-Mcl-1 | TLR9-MyD88 conf | BLA counter-1 | TLR9 CHO cytotox | NOD2-RIPK2 conf | BLA counter-2
COC(=O)c1c(-c2ccccc2OC)sc2cc3c(cc12)OCO3 | -14 | 4 | . | . | . | . | . | . | . | . | .
O=S(=O)(Nc1cccc2cccnc12)c1ccccc1 | 39* | 35* | . | . | . | . | 18 | 7 | 98* | 54* | 18*
CCC(=O)OCCNc1cc(Sc2nc3ccccc3s2)c2nonc2c1[N+](=O)[O-] | 49* | 39* | 10 | 58* | -100 | 2 | 61* | 13 | 98* | 75* | 14*
O=C1CCNc2ccc(-c3ccccc3)cc21 | 0 | 15 | 4 | -30 | -6 | -4 | . | . | . | . | .
CCO[C@H]1OC(C(N)=O)=C[C@@H](c2ccc(Br)cc2)[C@@H]1CCCO | -7 | -1 | -4 | -5 | -7 | 2 | . | . | . | . | .
O=C(CN1CCCCCC1)N/N=C/c1cccc(Cl)c1Cl | 6 | -6 | -5 | 44 | 26 | -5 | . | . | . | . | .
COc1ccc(C(=O)c2sc3nc(C)cc(-c4cccs4)c3c2N)cc1OC | 61* | 41* | 12 | -7 | -14 | 6 | 25* | 25 | 8 | 50* | 60*
Cc1ccc(Oc2c(C(N)=O)cc([N+](=O)[O-])cc2[N+](=O)[O-])cc1 | -3 | 8 | -8 | 13 | -32 | -5 | . | . | . | . | .
COc1ccc(OC)c2c1C(=O)C(Cl)=C(Cl)C2=O | 86* | 46* | . | 99* | -78 | . | 70* | 24 | 97* | 88* | 34*
O=c1c2ccccc2sn1-c1ccc(F)cc1 | 35* | 32* | . | . | . | . | 9 | 0 | 58* | 37* | 2
COc1ccc(NC(=O)COC(=O)Cn2nnc3ccccc32)cc1 | 2 | 4 | -12 | -21 | -2 | -4 | . | . | . | . | .
COc1ccc(CN2C(=O)c3cccnc3C2=O)cc1S(=O)(=O)N(C)c1ccc(C)cc1 | -3 | -2 | . | . | . | . | . | . | . | . | .
Cc1ccc(-c2nc3cnccn3c2Nc2c(C)cccc2C)o1 | 49* | 29* | 17 | 14 | 1 | -1 | 14 | 18 | 9 | 36* | 41*
